Data reported in PubChem BioAssay AID880 (National Center for Advancing Translational Sciences (NCATS), 2007).
Among all 230,000 compounds or so, about 1,000 (0.43%) were called active. For the sample, actives were picked, then their nearest neighbours and some compounds at random. Unmarked numbers belong to inactive results. Calls follow the shape of the dose curve; as a rule, active = well fitted inhibition curve with a large enough effect (not every such curve was filed as active); inactive = no such curve, though single readings can be large or run the other way.

These molecules were tested against Guanine nucleotide-binding protein G(i) subunit alpha-1 (Homo sapiens) (UniProt P63096) (assay: qHTS Assay for Inhibitors of RGS12 GoLoco Motif Activity (Red Fluorophore)). Conditions: Gai1:RGS12 GoLoco peptide FP, rhodamine, 10 min; series mostly up to 61.6 µM; activity, negative = inhibition: at the top concentration.
Excerpt: Assay Submitter: Siderovski, David P, University of North Carolina at Chapel Hill
Screening Center PI: Austin, C.P.
Screening Center: NIH Chemical Genomics Center [NCGC]
G-protein-coupled receptors (GPCRs) are major targets for drug discovery. The regulator of G-protein signaling (RGS)-protein family has important roles in GPCR signal transduction. RGS proteins contain a conserved RGS-box, which is often accompanied by other signaling regulatory elements. RGS proteins accelerate the deactivation of G proteins to reduce GPCR signaling; however, some also have an effector function and transmit signals. Combining GPCR agonists with RGS inhibitors should potentiate responses, and could markedly increase the agonist's regional specificity. The diversity of RGS proteins with highly localized and dynamically regulated distributions in brain makes them attractive targets for pharmacotherapy of central nervous system disorders. […] A complex of Gai1 and fluorescently labeled G-alpha-binding peptide (the "GoLoco motif") derived from RGS12 is incubated with library members. Inhibitors of the binding are detected by a decrease in the fluorescence polarization (FP) of the fluorophore. Protein was supplied by Prof. David Siderovski, University of North Carolina at Chapel Hill.
Assay Buffer: 10 mM Tris-HCl, 150 mM NaCl, 0.1 mM GDP (prepared fresh), and 0.05% NP40 at pH 7.5.
15 nM Rhodamine labeled peptide/25 nM protein in columns 1, 2, 5 - 48. Titration of unlabeled peptide control ([H][…][NH2], custom synthesized and HPLC-purified by Tufts University Core Facility) from 20 mM, then 1:2 dilution, 16-point in duplicate, pin-transferred to column 2, rows 1 to 32. Column 1 is neutral.
Rhodamine-labeled peptide (Rhodamine-[…]-NH2) was custom-synthesized and HPLC-purified by Invitrogen (Carlsbad, CA).
Four uL of reagents were dispensed to 1536-well Greiner black solid-bottom plates. Compounds and controls (23 nL) were transferred via Kalypsys PinTool. The plates were incubated for 10 min at room temperature, and then read on ViewLux (Perkin-Elmer) High-throughput CCD imager using BODIPY for the rhodamine-labeled decapeptide probe. During dispense, reagent bottles were kept submerged into 4 deg C water bath and all liquid lines were covered with aluminum foil to minimize probe and protein degradation. All screening operations were performed on a Kalypsys robotic system (Kalypsys, Inc., San Diego, CA) containing one RX-130 and two RX-90 anthropomorphic robotic arms.
% is scaled to controls: 0 for no effect and ±100 for the full control effect; potency is read from the fitted curve at half-maximal effect.
Also: nearly all actives have a fitted effect of over 30% in size.

Sequence of Guanine nucleotide-binding protein G(i) subunit alpha-1 (Homo sapiens) (P63096 whole entry, looked up): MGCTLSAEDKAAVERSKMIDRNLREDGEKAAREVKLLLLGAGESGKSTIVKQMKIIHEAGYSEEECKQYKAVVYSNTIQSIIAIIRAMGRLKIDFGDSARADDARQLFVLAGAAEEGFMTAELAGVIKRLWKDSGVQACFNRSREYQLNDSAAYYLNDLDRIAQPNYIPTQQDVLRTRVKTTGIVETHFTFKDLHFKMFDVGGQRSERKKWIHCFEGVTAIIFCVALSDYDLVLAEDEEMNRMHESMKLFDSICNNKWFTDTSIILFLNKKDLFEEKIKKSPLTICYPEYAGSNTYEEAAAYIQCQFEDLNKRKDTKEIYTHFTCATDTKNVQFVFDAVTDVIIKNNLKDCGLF

**Q.** `Cc1ccnc(-n2sc3ccccc3c2=O)n1` was tested. Which Potency did it give?
**A.** 14.1 µM (active)

**Q.** For `NCCC(=O)c1ccccc1N`, which “activity, negative = inhibition” value is on record?
**A.** -0.0525%

**Q.** Which Potency does the source give for `Nc1ccc2nc3c(=O)[nH]c(=S)[nH]c3nc2c1` here?
**A.** 14.1 µM (active)

**Q.** How did the “activity, negative = inhibition” value turn out when `CCOC(=O)c1ccc(NC(=O)Cn2cnc3cc(C)c(C)cc32)cc1` was run?
**A.** 6.97%

**Q.** With `NC(=O)C(=O)N/N=C/c1ccc([N+](=O)[O-])o1` as the molecule, how does the “activity, negative = inhibition” value read?
**A.** 1.84%

**Q.** For `Cc1ccccc1-n1nnnc1SCCCC(=O)c1ccc(F)cc1`, which “activity, negative = inhibition” value is on record?
**A.** 11.6%

**Q.** Which “activity, negative = inhibition” value does the source give for `CCC(C)[C@@H](N)C(=O)O` (stereo partly drawn) here?
**A.** -0.853%

**Q.** How did the “activity, negative = inhibition” value turn out when `N=C1C(c2nc3ccccc3s2)=C(O)CN1NC(=O)c1ccc([N+](=O)[O-])cc1` was run?
**A.** 6.8%

**Q.** How did the Potency turn out when `C[N+]1(CC(O)COc2ccccc2)CCN(C(=O)c2ccc([N+](=O)[O-])cc2)CC1` (stereo not drawn) was run?
**A.** 12.6 µM (active)

**Q.** How did the “activity, negative = inhibition” value turn out when `CN(c1ccccc1)S(=O)(=O)c1cc(C(=O)Nc2nc3ccccc3[nH]2)ccc1Cl` was run?
**A.** 13.7%

**Q.** How did the “activity, negative = inhibition” value turn out when `CC(C)[C@@H]1NC(=O)[C@H](Cc2ccccc2)NC(=O)[C@@H](CC(=O)O)NC(=O)CNC(=O)[C@H](CCCNC(=N)N)NC1=O` was run?
**A.** 8.69%

**Q.** `COc1ccc(-c2nc(CS(=O)CC(=O)NCc3ccccn3)c(C)o2)cc1` (stereo not drawn) was tested. Which Potency did it give?
**A.** 14.1 µM (active)

**Q.** For `CC1=C/C(=N\S(=O)(=O)c2ccccc2)C(C(C)C)=CC1=O`, which “activity, negative = inhibition” value is on record?
**A.** 16%

**Q.** `CC(C)=C(NC(=O)c1ccccc1)C(=O)N/N=C(\C)c1ccccc1O` was tested. Which “activity, negative = inhibition” value did it give?
**A.** -1%

**Q.** `O=C(CC1SC(=Nc2ccccc2)N(Cc2ccccn2)C1=O)Nc1cccc(Cl)c1` (stereo not drawn) was tested. Which “activity, negative = inhibition” value did it give?
**A.** 17.4%

**Q.** Which “activity, negative = inhibition” value does the source give for `CCOC(=O)C1=C(C)c2ccccc2OC1(C)C(=O)OCC` (stereo not drawn) here?
**A.** -4.52% [at 88.7 µM]

**Q.** Which Potency does the source give for `CC1=C/C(=N\OS(=O)(=O)c2ccccc2)C=CC1=O` here?
**A.** 28.2 µM (active)

**Q.** How did the “activity, negative = inhibition” value turn out when `O=c1[nH]cnc2c1c(-c1ccccc1)cn2-c1ccc(F)cc1` was run?
**A.** 1.55%

**Q.** With `Cc1ccc(-c2ncc(Cl)cc2-c2ccc(S(C)(=O)=O)cc2)cn1` as the molecule, how does the “activity, negative = inhibition” value read?
**A.** 0.142%

**Q.** With `CCCc1ccc(-c2c(C)sc(NC(=O)c3ccnn3C)c2C#N)cc1` as the molecule, how does the “activity, negative = inhibition” value read?
**A.** 1.09%

**Q.** Which Potency does the source give for `CCOC(=O)c1ccc(NC(=O)CSc2ncccn2)cc1` here?
**A.** 2.82 µM (active)

**Q.** For `CCOC(=O)N/N=C/c1cn(Cc2ccccc2Cl)c2ccccc12`, which “activity, negative = inhibition” value is on record?
**A.** -6.07%

**Q.** How did the “activity, negative = inhibition” value turn out when `COc1ccc(/C=C(\C#N)C(=O)NCCCn2ccnc2)cc1` was run?
**A.** -7.5%

**Q.** `CCS(=O)(=O)N1Cc2ccccc2CC1C(=O)Nc1nc2ccc(F)cc2s1` (stereo not drawn) was tested. Which “activity, negative = inhibition” value did it give?
**A.** 2.6%

**Q.** `N#Cc1ccsc1NC(=O)CN1CCN(S(=O)(=O)c2cc(Cl)ccc2Cl)CC1` was tested. Which “activity, negative = inhibition” value did it give?
**A.** 9.81%

**Q.** `CN1CCN(/N=C2/C(=O)Nc3ccc([N+](=O)[O-])cc32)CC1` was tested. Which “activity, negative = inhibition” value did it give?
**A.** 4.86%

**Q.** How did the “activity, negative = inhibition” value turn out when `CSC(=S)N/N=C/c1c[nH]c2ccccc12` was run?
**A.** 4.52%

**Q.** Which “activity, negative = inhibition” value does the source give for `NCCCCC(N)C(=O)O` (stereo not drawn) here?
**A.** 3.62%

**Q.** How did the “activity, negative = inhibition” value turn out when `CCCCOC(=O)Cn1c(=O)n(CC(=O)OCCCC)c2cc(C)ccc21` was run?
**A.** 0.114%

**Q.** How did the “activity, negative = inhibition” value turn out when `Cc1ccc(CCCOC(=O)C[N+]2(C)CCCCC2)cc1` was run?
**A.** 15.3%

**Q.** Which “activity, negative = inhibition” value does the source give for `Clc1ccc(CSc2nnc3c(n2)[nH]c2ccccc23)cc1` here?
**A.** 1.68%

**Q.** `S=c1[nH]nc(-c2ccccc2)n1/N=C/c1c[nH]c2ccccc12` was tested. Which “activity, negative = inhibition” value did it give?
**A.** 9.19%

**Q.** For `CC(C)N(Cc1ccccc1)C(=O)COC(=O)c1cnccn1`, which “activity, negative = inhibition” value is on record?
**A.** 0.644%

**Q.** With `Cc1ccc2[nH]c(=O)c(CN(CCCN(C)C)C(=O)Nc3cccc(Cl)c3)cc2c1` as the molecule, how does the “activity, negative = inhibition” value read?
**A.** 2.71%

**Q.** `COc1cccc(NC(=O)CN(C)C(=O)/C=C/c2cc(OC)ccc2OC)c1` was tested. Which “activity, negative = inhibition” value did it give?
**A.** 6.97%

**Q.** For `COC(c1ccccc1)(c1ccccc1)C(Oc1nc(C)cc(C)n1)C(=O)O` (stereo not drawn), which “activity, negative = inhibition” value is on record?
**A.** 3.51%

**Q.** How did the “activity, negative = inhibition” value turn out when `Cc1ccccc1CC1(CO)CCCN(Cc2ccc3c(c2)OCCO3)C1` (stereo not drawn) was run?
**A.** -5.36%

**Q.** With `O=P(O)(O)OC[C@H](O)CO` as the molecule, how does the “activity, negative = inhibition” value read?
**A.** 2.38%

**Q.** `c1ccc2sc(SCCSc3nc4ccccc4s3)nc2c1` was tested. Which activity, negative = inhibition did it give?
**A.** 2.61% [at 14.2 µM]

**Q.** Which “activity, negative = inhibition” value does the source give for `CCOC(=O)c1cnc(SC)nc1Sc1ccc(Cl)cc1Cl` here?
**A.** 0.136%

**Q.** `CC#CC[N+](C)(C)CCCCCC` was tested. Which “activity, negative = inhibition” value did it give?
**A.** -9%

**Q.** `Cc1ccc(NC(=O)CN2CCCCC2)c2c1CC(C)(C)O2` was tested. Which “activity, negative = inhibition” value did it give?
**A.** -3.9%

**Q.** How did the “activity, negative = inhibition” value turn out when `O=C(NCc1cc(C(F)(F)F)cc(C(F)(F)F)c1)C1CC(c2cccc(F)c2)=NO1` (stereo not drawn) was run?
**A.** -20.7%

**Q.** `Cc1ccccc1-c1n[nH]c(=S)n1/N=C/c1ccc(-c2ccccc2Br)o1` was tested. Which “activity, negative = inhibition” value did it give?
**A.** 8.75%

**Q.** How did the “activity, negative = inhibition” value turn out when `CCOC(=O)c1c(NC(=S)NC)sc2c1CCCC2` was run?
**A.** 0.716%

**Q.** For `CC(C)S(=O)(=O)c1csc(NC(=O)Nc2ccc(Cl)cc2)c1Cl`, which “activity, negative = inhibition” value is on record?
**A.** 3.76%

**Q.** For `Cc1ccc(S(=O)(=O)c2ccc(Oc3ccccc3)cc2)cc1`, which “activity, negative = inhibition” value is on record?
**A.** 6.2%

**Q.** For `CCOC(=O)c1ccc(NC(=O)CSc2nnc(COc3ccccc3OC)n2C)cc1`, which “activity, negative = inhibition” value is on record?
**A.** 9.95%

**Q.** `C[C@@]12CCC(=O)C=C1CC[C@H]1C2[C@@H](O)C[C@]2(C)[C@@H]1CC[C@@]2(O)C(=O)COC(=O)C1CCCC1` (stereo partly drawn) was tested. Which activity, negative = inhibition did it give?
**A.** -1.69% [at 14.2 µM]

**Q.** With `O=C(NCCc1c[nH]c2ccccc12)c1cc2ccccc2oc1=O` as the molecule, how does the “activity, negative = inhibition” value read?
**A.** -2.24%

**Q.** Which “activity, negative = inhibition” value does the source give for `Cc1ccc(Nc2cc(C)nc3c(C)ccc([N+](=O)[O-])c23)cc1` here?
**A.** 5.73%

**Q.** For `CCO[C@H]1OC(C(=O)NCc2ccccc2)=C[C@@H](c2coc3ccccc3c2=O)[C@@H]1CCCO`, which “activity, negative = inhibition” value is on record?
**A.** 10.1%

**Q.** How did the “activity, negative = inhibition” value turn out when `Cc1ccc(CN2CCN(/N=C/c3cccnc3)CC2)c(C)c1` was run?
**A.** 28.4%
